Measured values as given in PubChem BioAssay.
Activity calls are given as the source filed them.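 How the source made its calls, unless noted: active means normalized viability below 100% at a tested concentration; inactive means the rest.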

How the values were obtained:
[1] = viability loss with induced miR-34 in A549 – imaging, A549 dox-inducible miR-34, nuclei and caspase counts, primary screen (AID 1347080;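 active means compounds whose cell count with miR-34 switched on is under 0.7 times the count with it off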); details: A549 miR-34 inducible, Hoechst nuclei count, 48 h
[2] = MELAS cybrid and Rieske KO viability enhancers – cell-based, MELAS cybrids, Rieske KO mouse fibroblasts, CellTiter-Glo, primary screen (AID 1508586;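 active means mean z-score across replicates of 1.96 or higher in either the MELAS or the Rieske mutant cell line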;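 further: z relative to plate mean and SD of compound and empty wells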); details: low glucose
[3] = drug combination growth inhibition, ovarian cancer – cell-based, oncology-focused library, rucaparib conditional, profiling panel (AID 1508598); details: patient-derived ovarian cancer cells, CellTiter-Glo viability, 144 h, stronger effect = lower value
[4] = stronger effect = lower value, cell number ratio, induced over uninduced
[5] = measured here: relative caspase fold change +Dox/-Dox
[6] = measured here: total cells with miR-34 induction, stronger effect = lower value
[7] = measured here: total cells without miR-34 induction
[8] = MELAS cybrid survival, CellTiter-Glo 48 h, stronger effect = higher value
[9] = Rieske KO mouse fibroblast survival, CellTiter-Glo 72 h
[10] = at 0.000305 µM, OCI-C5x cells, with rucaparib 10 µM, 100% = cells with rucaparib alone
[11] = at 0.000305 µM, OCI-C5x cells, without rucaparib
[12] = at 0.000305 µM, OCI-P5x cells, with rucaparib 20 µM, 100% = cells with rucaparib alone
[13] = at 0.000305 µM, OCI-P5x cells, without rucaparib
[14] = at 0.00122 µM, OCI-C5x cells, with rucaparib 10 µM, 100% = cells with rucaparib alone
[15] = at 0.00122 µM, OCI-C5x cells, without rucaparib
[16] = at 0.00122 µM, OCI-P5x cells, with rucaparib 20 µM, 100% = cells with rucaparib alone
[17] = at 0.00122 µM, OCI-P5x cells, without rucaparib
[18] = at 0.00488 µM, OCI-C5x cells, with rucaparib 10 µM, 100% = cells with rucaparib alone
[19] = at 0.00488 µM, OCI-C5x cells, without rucaparib
[20] = at 0.00488 µM, OCI-P5x cells, with rucaparib 20 µM, 100% = cells with rucaparib alone
[21] = at 0.00488 µM, OCI-P5x cells, without rucaparib
[22] = at 0.0195 µM, OCI-C5x cells, with rucaparib 10 µM, 100% = cells with rucaparib alone
[23] = at 0.0195 µM, OCI-C5x cells, without rucaparib
[24] = at 0.0195 µM, OCI-P5x cells, with rucaparib 20 µM, 100% = cells with rucaparib alone
[25] = at 0.0195 µM, OCI-P5x cells, without rucaparib
[26] = at 0.0781 µM, OCI-C5x cells, with rucaparib 10 µM, 100% = cells with rucaparib alone
[27] = at 0.0781 µM, OCI-C5x cells, without rucaparib
[28] = at 0.0781 µM, OCI-P5x cells, with rucaparib 20 µM, 100% = cells with rucaparib alone
[29] = at 0.0781 µM, OCI-P5x cells, without rucaparib
[30] = at 0.313 µM, OCI-C5x cells, with rucaparib 10 µM, 100% = cells with rucaparib alone
[31] = at 0.313 µM, OCI-C5x cells, without rucaparib
[32] = at 0.313 µM, OCI-P5x cells, with rucaparib 20 µM, 100% = cells with rucaparib alone
[33] = at 0.313 µM, OCI-P5x cells, without rucaparib

## COc1cc(C(=O)NC2CCN(C)CC2)ccc1Nc1ncc2c(n1)N(C1CCCC1)CC(F)(F)C(=O)N2C
[1]; [4]
  fold change: 1.05 (inactive)
[1]; [5]
  fold change: 0.442
[1]; [6]
  cell count: 1340
[1]; [7]
  cell count: 1280
[2]; [8]
  z-score: -0.321 (inactive)
[2]; [9]
  z-score: -2.73
[3]; [10]
  viability: 103% (inactive)
[3]; [11]
  viability: 98.4% (active)
[3]; [12]
  viability: 95.2% (active)
[3]; [13]
  viability: 86.9% (active)
[3]; [14]
  viability: 97.8% (active)
[3]; [15]
  viability: 102% (inactive)
[3]; [16]
  viability: 99.5% (active)
[3]; [17]
  viability: 93.6% (active)
[3]; [18]
  viability: 111% (inactive)
[3]; [19]
  viability: 105% (inactive)
[3]; [20]
  viability: 89.4% (active)
[3]; [21]
  viability: 69.2% (active)
[3]; [22]
  viability: 73.1% (active)
[3]; [23]
  viability: 61.3% (active)
[3]; [24]
  viability: 68.6% (active)
[3]; [25]
  viability: 21.8% (active)
[3]; [26]
  viability: 64% (active)
[3]; [27]
  viability: 42.6% (active)
[3]; [28]
  viability: 63% (active)
[3]; [29]
  viability: 15.8% (active)
[3]; [30]
  viability: 39.9% (active)
[3]; [31]
  viability: 27.3% (active)
[3]; [32]
  viability: 70.3% (active)
[3]; [33]
  viability: 15.5% (active)
[3]; at 1.25 µM, OCI-C5x cells, with rucaparib 10 µM, 100% = cells with rucaparib alone
  viability: 31% (active)
[3]; at 1.25 µM, OCI-C5x cells, without rucaparib
  viability: 19.6% (active)
[3]; at 1.25 µM, OCI-P5x cells, with rucaparib 20 µM, 100% = cells with rucaparib alone
  viability: 66.4% (active)
[3]; at 1.25 µM, OCI-P5x cells, without rucaparib
  viability: 17.5% (active)
[3]; at 5 µM, OCI-C5x cells, with rucaparib 10 µM, 100% = cells with rucaparib alone
  viability: 25.7% (active)
[3]; at 5 µM, OCI-C5x cells, without rucaparib
  viability: 19.7% (active)
[3]; at 5 µM, OCI-P5x cells, with rucaparib 20 µM, 100% = cells with rucaparib alone
  viability: 53.1% (active)
[3]; at 5 µM, OCI-P5x cells, without rucaparib
  viability: 17.9% (active)

## Cc1cc(C)c(-c2csc(NC(=O)c3ccccc3)n2)c(C)c1
[1]; [4]
  fold change: 0.83 (inactive)
[1]; [5]
  fold change: 0.759
[1]; [6]
  cell count: 3610
[1]; [7]
  cell count: 4340
[2]; [8]
  z-score: -0.374 (inactive)
[2]; [9]
  z-score: 0.994
[3]; [10]
  viability: 97.8% (active)
[3]; [11]
  viability: 101% (inactive)
[3]; [12]
  viability: 104% (inactive)
[3]; [13]
  viability: 97.3% (active)
[3]; [14]
  viability: 113% (inactive)
[3]; [15]
  viability: 97.2% (active)
[3]; [16]
  viability: 101% (inactive)
[3]; [17]
  viability: 104% (inactive)
[3]; [18]
  viability: 108% (inactive)
[3]; [19]
  viability: 107% (inactive)
[3]; [20]
  viability: 103% (inactive)
[3]; [21]
  viability: 104% (inactive)
[3]; [22]
  viability: 104% (inactive)
[3]; [23]
  viability: 96.2% (active)
[3]; [24]
  viability: 103% (inactive)
[3]; [25]
  viability: 105% (inactive)
[3]; [26]
  viability: 111% (inactive)
[3]; [27]
  viability: 105% (inactive)
[3]; [28]
  viability: 105% (inactive)
[3]; [29]
  viability: 102% (inactive)
[3]; [30]
  viability: 111% (inactive)
[3]; [31]
  viability: 103% (inactive)
[3]; [32]
  viability: 104% (inactive)
[3]; [33]
  viability: 101% (inactive)
